# Data from PubChem BioAssay.
# “And” between values parts separate entries of the source, which are not always exact repeats. Identical values can stand only once. Values without a mark were called inactive. Records with an inconclusive call do not appear. The source made the active and inactive calls.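 Rule for the calls, unless noted: active = compounds whose cell count with miR-34 switched on is under 0.7 times the count with it off; inactive = the rest.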
# Experiment: SU-DIPG-XXV glioma cell viability, MIPE5.0 library, qHTS (AID 1347068; cut-off not given, nearly all actives have IC50 up to about 30 µM;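 for IC50: cells exposed to compound for 48 hours before viability readout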)
# Conditions: not given
Compound,outcome,IC50
COc1cccc(-c2cc(=O)c3ccccc3o2)c1N,inactive,
O=Nc1c(-c2c(O)[nH]c3cc(Br)ccc23)[nH]c2ccccc12,,10.5 µM (active)
O=c1[nH]nc(Sc2ncc([N+](=O)[O-])s2)n1-c1ccc2c(c1)OCCO2,,23.5 µM (active)
N[C@H](CSC(c1ccccc1)(c1ccccc1)c1ccccc1)C(=O)O,inactive,
COc1nccc(-c2c(-c3ccc(F)cc3)ncn2C2CCC(O)CC2)n1 (stereo unspecified),inactive,
CCOc1cc(C(=O)Nc2ccc(Cl)c(-c3nc4ccccc4[nH]3)c2)cc(OCC)c1OCC,inactive,
O=C(O)CCc1ccc(NCc2cccc(Oc3ccccc3)c2)cc1,inactive,
Oc1ccc2ccccc2c1SSc1c(O)ccc2ccccc12,inactive,
CC(Oc1ccc(O)cc1)(P(=O)(O)O)P(=O)(O)O,inactive,
CCN(CC)CCCC(C)Nc1nc(C)cc(Nc2ccc3nc(C)cc(N)c3c2)n1 (stereo unspecified),inactive,
CN1C(=O)C(Cc2c[nH]c3ccccc23)NC1=S (stereo unspecified),inactive,
COc1ccc([C@@H]2CNC(=O)C2)cc1OC1CCCC1,inactive,
O=C(O)C1CCCN(CCC=C(c2ccccc2)c2ccccc2)C1 (stereo unspecified),inactive,
CCOc1ccc(Nc2nc(-c3c(C)nc4ccccn34)cs2)cc1,,0.372 µM (active)
O=C1NC(=O)C(c2ccccc2[N+](=O)[O-])=C1Nc1ccc(O)c(Cl)c1,inactive,
Fc1ccc(Cl)cc1-c1nc(Nc2ccncc2)c2nccnc2n1,inactive,
Cc1cc(NC(=O)Nc2ccc(N(C)C)cc2)c2cc(F)cc(F)c2n1,inactive,
Cc1ccc(/C=N/NC(=O)c2ccccc2Oc2ccccc2)o1,inactive,
CCOC(=O)C1=C(C)NC(=S)NC1c1cccc(O)c1 (stereo unspecified),inactive,
CCOC(=O)C1=C(N)Oc2ccc(Br)cc2C1C(C#N)C(=O)OCC (stereo unspecified),inactive,
Cc1cc(I)ccc1Nc1c(C(=O)NOCC2CC2)cc(F)c(F)c1F,,10.5 µM (active)
COC1CCC(C(=O)c2ccc3nc4c(cc3c2)CCCO4)CC1 (stereo unspecified),inactive,
CC(C)[C@H](CO)Nc1nc(Nc2ccc(C(=O)O)c(Cl)c2)c2ncn(C(C)C)c2n1,inactive,
CCCCC[C@H](O)/C=C/[C@H]1[C@H](O)CC(=O)[C@@H]1C/C=C\CCCC(=O)O,inactive,
N#Cc1c(O)c2c(-c3ccc(-c4ccccc4O)cc3)csc2[nH]c1=O,inactive,
O=c1[nH]c(-c2ccc(C(F)(F)F)cc2)nc2c1CSCC2,inactive,

# Experiment: sensitizers of A549 cells to miR-34 induction, primary screen, imaging, A549 dox-inducible miR-34, nuclei and caspase counts (AID 1347080)
# Conditions: A549 miR-34 inducible, Hoechst nuclei count, 48 h; active compounds read low; cell number ratio, induced over uninduced
row,Compound,fold change
1,CC[C@H](NC(C)C)[C@H](O)c1ccc(O)c2[nH]c(=O)ccc12,0.929 and 0.941
2,COc1cc2nccc(Oc3ccc(NC(=O)Nc4ccc(F)cc4F)c(F)c3)c2cc1OC,0.97 and 0.906
3,O=c1[nH]nc(Sc2ncc([N+](=O)[O-])s2)n1-c1ccc2c(c1)OCCO2,1.25
4,N[C@H](CSC(c1ccccc1)(c1ccccc1)c1ccccc1)C(=O)O,0.901
5,O=c1cc(-c2cccc3c2Sc2ccccc2S3)oc(N2CCOCC2)c1,0.936 and 1.01
6,COc1nccc(-c2c(-c3ccc(F)cc3)ncn2C2CCC(O)CC2)n1 (stereo unspecified),0.979
7,CCc1c2c(nc3ccc(O)cc13)-c1cc3c(c(=O)n1C2)COC(=O)[C@]3(O)CC,0.769 and 0.994
8,CCOc1cc(C(=O)Nc2ccc(Cl)c(-c3nc4ccccc4[nH]3)c2)cc(OCC)c1OCC,0.991
9,Oc1ccc2ccccc2c1SSc1c(O)ccc2ccccc12,0.974 and 0.952 and 0.85
10,CC(Oc1ccc(O)cc1)(P(=O)(O)O)P(=O)(O)O,0.98
11,CCN(CC)CCCC(C)Nc1nc(C)cc(Nc2ccc3nc(C)cc(N)c3c2)n1 (stereo unspecified),0.97 and 0.925
12,CN1C(=O)C(Cc2c[nH]c3ccccc23)NC1=S (stereo unspecified),0.887 and 0.965
13,COc1ccc([C@@H]2CNC(=O)C2)cc1OC1CCCC1,0.954
14,O=C1Nc2ccc(I)cc2/C1=C/c1cc(Br)c(O)c(Br)c1,0.983 and 1.01 and 0.869
15,O=C(O)C1CCCN(CCC=C(c2ccccc2)c2ccccc2)C1 (stereo unspecified),0.98 and 0.952
16,CCOc1ccc(Nc2nc(-c3c(C)nc4ccccn34)cs2)cc1,1.03
17,Nc1ncnc2nc(-c3ccc(N4CCOCC4)nc3)cc(-c3cccc(Br)c3)c12,0.949
18,O=C1NC(=O)C(c2ccccc2[N+](=O)[O-])=C1Nc1ccc(O)c(Cl)c1,1 and 1.09 and 0.982

row,Compound,fold change
1,Fc1ccc(Cl)cc1-c1nc(Nc2ccncc2)c2nccnc2n1,0.904
2,Cc1cc(NC(=O)Nc2ccc(N(C)C)cc2)c2cc(F)cc(F)c2n1,0.902 and 0.887
3,Cc1ccc(/C=N/NC(=O)c2ccccc2Oc2ccccc2)o1,0.862
4,O=C(O)c1ccc2cc(-c3ccc(O)c(C45CC6CC(CC(C6)C4)C5)c3)ccc2c1,1.3
5,COc1cc(OC)c(NC(=O)Nc2cc(C)on2)cc1Cl,0.801 and 0.945
6,NC(=O)c1ccc2[nH]ccc2c1,1.06 and 0.993
7,Cc1[nH]c(/C=C2\C(=O)Nc3ccccc32)c(C)c1CCC(=O)O,0.887
8,CCOC(=O)C1=C(C)NC(=S)NC1c1cccc(O)c1 (stereo unspecified),0.947 and 1.05
9,CCOC(=O)C1=C(N)Oc2ccc(Br)cc2C1C(C#N)C(=O)OCC (stereo unspecified),1.02
10,Cc1cc(I)ccc1Nc1c(C(=O)NOCC2CC2)cc(F)c(F)c1F,1.12
11,COc1ccc(CCN(C)CCCOc2ccc(S(=O)(=O)c3c(C(C)C)c4ccccc4n3C)cc2)cc1OC,1.02
12,CCC(C)N(C)C(=O)c1cc2ccccc2c(-c2ccccc2Cl)n1 (stereo unspecified),0.969 and 0.89
13,COC1CCC(C(=O)c2ccc3nc4c(cc3c2)CCCO4)CC1 (stereo unspecified),0.932
14,O=C(O)c1ccc(-c2c[nH]c3ncc(-c4ccccc4)cc23)cc1C1CCCC1,0.863 and 0.894
15,CC(C)[C@H](CO)Nc1nc(Nc2ccc(C(=O)O)c(Cl)c2)c2ncn(C(C)C)c2n1,0.902
16,N#Cc1c(O)c2c(-c3ccc(-c4ccccc4O)cc3)csc2[nH]c1=O,0.919 and 1.01
17,O=c1[nH]c(-c2ccc(C(F)(F)F)cc2)nc2c1CSCC2,0.924 and 0.863 and 0.929
